High-throughput results: PubChem, several laboratories
NOD2 RIPK2 PPI = blocks binding of human NOD2 to RIPK2. O43353. CHO BLA complementation NOD2-RIPK2, CCF4 ratio. inhibition, % at 4.98 µM. hit rate 0.38% among 360,000; in the data active = inhibition above about 21%
Target sequence (O43353 whole entry, looked up): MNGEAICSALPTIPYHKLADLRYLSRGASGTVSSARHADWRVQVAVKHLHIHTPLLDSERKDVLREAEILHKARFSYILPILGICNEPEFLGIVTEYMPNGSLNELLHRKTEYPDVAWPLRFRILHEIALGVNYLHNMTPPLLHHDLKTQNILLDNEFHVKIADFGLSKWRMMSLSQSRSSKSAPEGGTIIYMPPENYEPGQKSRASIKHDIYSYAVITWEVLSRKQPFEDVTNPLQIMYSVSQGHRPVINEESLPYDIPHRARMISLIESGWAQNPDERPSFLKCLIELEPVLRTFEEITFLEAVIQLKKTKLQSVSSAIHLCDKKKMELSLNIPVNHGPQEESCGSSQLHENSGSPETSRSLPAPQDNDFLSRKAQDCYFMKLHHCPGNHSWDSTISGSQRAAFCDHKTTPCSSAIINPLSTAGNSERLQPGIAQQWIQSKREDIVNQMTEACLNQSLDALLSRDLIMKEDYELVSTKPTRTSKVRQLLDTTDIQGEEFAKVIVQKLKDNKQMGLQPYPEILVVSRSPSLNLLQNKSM
TLR9-MyD88 inh = inhibitors of human TLR9-MyD88 binding. AID 504734. Q9NR96+Q99836. inhibition, % at 4.98 µM. hit rate 0.21% among 340,000. CHO BLA complementation TLR9-MyD88, CCF4 FRET ratio;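 active = inhibition above the mean over all tested compounds plus 3 SD, cut at about 21% in these data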
ABHD5-PLIN5 inh = blocks binding of human ABHD5 to perilipin-5 | inhibition, % at 4 µM | hit rate 0.78% among 360,000 | Split G. princeps luciferase complementation, luminescence, 4 h | Q00G26+Q8WTS1 | AID 602281;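 active = inhibition above the mean inhibition across every tested compound plus 3 SD, cut at about 22% in these data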
TLR4-MyD88 BLA = blocks binding of human TLR4 to MyD88; inhibition, % at 8.4 µM; hit rate 0.18% among 200,000; HeLa CL3-4 TLR4/MyD88 BLA complementation, FRET ratio; in the data active = inhibition above about 25%
Exocytosis inh = lytic granule exocytosis inhibition; TALL-104 LAMP-1 surface exposure, flow cytometry; cells stimulated with thapsigargin and PMA; AID 651702; inhibition, % at 10 µM; hit rate 0.66% among 360,000;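 active = inhibition above about 55%, limit read from the data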
PRMT1 FP inh = inhibitors of human PRMT1 | Q99873 | recombinant PRMT1, activity-based probe fluorescence polarization | inhibition, % at 2.79 µM | hit rate 1.3% among 370,000 | AID 652257;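 active = inhibition above about 21% made by adding two undisclosed values, limit read from the data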
Hits are given with their value; – = inactive; · = no result shown. Sampled rows, rich in hits. Any-hit rate of the full collection: about 2.6%.

SMILES	NOD2 RIPK2 PPI	TLR9-MyD88 inh	ABHD5-PLIN5 inh	TLR4-MyD88 BLA	Exocytosis inh	PRMT1 FP inh
O=C(Nc1cccc2ncccc12)c1ccc(-c2ccc(Br)cc2)o1	–	–	–	–	–	25
COC(=O)C1=C(C)N(Cc2ccccc2C(F)(F)F)C(=NCC2CC2)NC1CCc1ccccc1 (configuration not stated)	·	·	·	·	·	–
COc1ccc(C2=NN(c3nc(-c4ccccc4)c(CC(=O)O)s3)C(c3ccco3)C2)cc1 (configuration not stated)	–	–	–	–	–	22.1
Cc1cc(C)nc(Nc2nc(=O)c3ccccc3s2)n1	–	–	–	–	–	43.6
CCOC(=O)C(NC(=O)CCl)(Nc1sc(C)c(CC)c1C#N)C(F)(F)F (configuration not stated)	–	–	–	–	–	22
CCN1/C(=C/c2ccc3cc(C)cc(C)c3[n+]2CC)Sc2cc(C)ccc21	–	–	–	–	77	–
COCCN=C1NN=C(c2ccc(NC(C)=O)cc2)CS1	–	–	–	–	–	22
CCC(C)[C@@H](NC(=O)OC(C)(C)C)c1nnc(S(=O)(=O)Cc2cccc(C)c2)o1 (some centres not stated)	24	–	73	–	81	–
COC(=O)c1cc(NC(=O)CN(c2cccc(OC)c2)S(=O)(=O)c2ccccc2)ccc1Cl	–	–	–	–	–	–
O=C(/C=C/c1cccnc1)c1ccc(NC(=O)c2cccc(Br)c2)cc1	–	–	50.0	–	–	–
CC1CN(c2nc3ccccc3nc2SCC(=O)N2CCN(S(=O)(=O)c3ccc(F)cc3)CC2)CC(C)O1 (configuration not stated)	·	·	·	·	·	–
C/C=C/C=C/C(=O)N1CC2(CC(c3cccc(NC(=O)CCCCC)c3)=NO2)C[C@H]1C(N)=O (some centres not stated)	–	–	–	·	–	21
CCc1nc2c(OCCn3cccc3)cccn2c1N(C)C(=O)c1ccc(C)cc1	–	·	–	·	–	–
CCCCCC1C(C(=O)OCC)C(=O)NC1(C(=O)OCC)C(=O)OCC (configuration not stated)	–	–	–	·	95	–
CCCCCCCCN1C(=O)[C@@H](CC(=O)NCc2cccc3ccccc23)C[C@@]2(C(=O)OC)C1=C[C@H](C(C)C)O[C@@H]2C1CC1	·	·	·	·	·	–
COc1ccc2ccc(O)c(CN(C)CC(=O)Nc3ccccc3C(F)(F)F)c2c1	–	–	22.4	·	–	–
CCOC(=O)c1ccc(N2C(=O)C=CC2=O)cc1	–	–	–	–	105	·
CC(C)[C@H](NC(=O)[C@@H](N)Cc1ccccc1)C(=O)N1CCC2CCN(Cc3ccccc3)CC21 (some centres not stated)	·	·	·	·	·	–
O=C(Nc1nc(-c2ccco2)c(-c2ccco2)s1)c1cnccn1	·	·	·	·	·	37
COc1ccc(C(C[N+](=O)[O-])c2c(-c3ccccc3)cc3ccccn23)c(OC)c1 (configuration not stated)	–	–	41	–	–	–
C#CCNC[C@@H]1CSCCS(=O)(=O)N1	·	·	·	·	·	–
CCOCCCNC(=O)/C(C#N)=C/c1ccc(Cl)c([N+](=O)[O-])c1	–	–	–	–	66.5	–
Cc1cccc(OCC(=O)NN2C(=O)C3C4C=CC(O4)C3C2=O)c1 (configuration not stated)	–	–	–	–	–	–
O=C1N/C(=N/O)S/C1=C/c1cccc([N+](=O)[O-])c1	–	–	–	–	–	–
COC(=O)C1=C(C)N(Cc2ccccc2C(F)(F)F)C(=NCC2CC2)NC1c1ccc(F)cc1 (configuration not stated)	·	·	·	·	·	–
SMILES	NOD2 RIPK2 PPI	TLR9-MyD88 inh	ABHD5-PLIN5 inh	TLR4-MyD88 BLA	Exocytosis inh	PRMT1 FP inh
Oc1ccc(C[C@H]2CN([C@@H](Cc3cccc(O)c3)CN3CCC[C@@H]3CN3C(=S)NC[C@@H]3Cc3ccccc3)C(=S)N2CC2CCCCC2)cc1	–	·	23	·	–	–
COC(=O)[C@]12C[C@H](CC(=O)N3CCOCC3)C(=O)N(CCC3=CCCCC3)C1=C[C@H](C(C)(C)C)O[C@@H]2C	·	·	·	·	·	–
COC(=O)C1=C(C)N(C)C(=NCc2ccccc2C(F)(F)F)NC1c1ccc(C(F)(F)F)cc1 (configuration not stated)	·	·	·	·	·	–
CCOc1ccc2[nH]c(=O)c(CN(Cc3ccco3)Cc3nnnn3Cc3ccccc3)cc2c1	–	–	–	–	–	–
Fc1ccc(-c2ccnc(=S)[nH]2)cc1	–	–	–	–	–	23.4
O=C(N/N=C/c1ccccc1C(=O)O)c1ccncc1	–	–	–	·	–	–
O=C(CCN1CCCCC1)Nn1c(=S)[nH]c2ccccc2c1=O	–	–	–	–	–	24.2
Nc1nonc1-n1nnc(C(=O)N/N=C/c2cccnc2)c1CSC1=NCCS1	–	–	–	·	–	47
CCOc1ccccc1CNC(=O)c1ccc2c(c1)N(CC)CCS2	–	–	–	·	–	23
COc1cc(Cl)ccc1OC1(C)CCN(Cc2ccc3ccccc3c2)C1 (configuration not stated)	–	·	–	·	–	–
COc1ccc(CN(C)C(=O)c2ccc(OCC(=O)Nc3cccc(C(F)(F)F)c3)c(OC)c2)cc1	–	–	–	·	–	–
COc1ccccc1-n1ccnc(SCC(=O)NCCc2ccccc2)c1=O	–	–	–	·	–	23
CC(=O)C(C(C)=O)c1c(Cl)c(O)c(O)c2c(C(=O)c3ccccc3)coc12	–	–	–	–	91	79
COc1ccccc1CCNC(=O)C1CCN(c2nnc(C)c3c(C)n(-c4ccc(C)cc4)nc23)CC1	–	–	–	·	–	–
N=c1scc(-c2ccccc2)n1/N=C/c1ccco1	·	–	·	–	–	34
O=C(Cc1c(F)cccc1Cl)Nc1cc(S(=O)(=O)N2CCOCC2)ccc1N1CCOCC1	–	–	–	·	–	–
CC(C)(C)c1ccc(/C=C(\c2nc3ccccc3[nH]2)S(=O)(=O)c2ccccc2)cc1	–	–	43	·	–	·
O=C(CSc1nc2ccccc2c(=O)n1Cc1ccco1)NCc1ccccc1	–	–	–	–	–	–
COC(=O)CCCc1nc2ccccc2s1	–	–	–	–	–	–
CN(C)CCNc1ncnc2c1ncn2[C@H]1CN(Cc2ccco2)C[C@@H](CO)O1	–	·	–	·	–	·
COc1ccc(N2CSC3=C(C#N)C(c4ccc(OC)c(OC)c4)CC(=O)N3C2)c(OC)c1 (configuration not stated)	–	–	–	–	–	47
COC(=O)C1=C(C)N(CCCC(=O)O)C(=O)NC1c1cc2c(cc1[N+](=O)[O-])OCO2 (configuration not stated)	–	–	–	–	–	27
CC(=O)Nc1ccc(C2=NNC(=Nc3cccc(S(=O)(=O)N(C)C)c3)SC2)cc1	–	–	58	–	–	·
O=C1C(Cl)=C(N2CCOCC2)C(=O)N1c1ccc(Br)cc1	–	–	–	·	–	25.3
COc1ccc(NC(=O)COc2ccccc2)cc1Cl	–	–	–	·	–	–
Cc1cc(Oc2cccnc2)ccc1NC(=O)Cc1c[nH]c2ccccc12	·	·	·	·	·	–
CCOC(=O)C1=C(Cc2ccc(Cl)cc2)C(=O)c2ccccc2C1=O	29.0	–	42.0	–	93.2	·
C=CC[C@@H]1NN2C(=O)[C@@H](C)[C@@H]3c4ccccc4C=NN3[C@@H]2c2ccccc21	·	·	·	·	·	–
COCc1cc(N2CCN(C(=O)OC(C)(C)C)C[C@H]2C)ccc1N1CCS(=O)(=O)CC1	·	·	·	·	·	–
C[n+]1c2n(c3ccccc31)N=C(c1cc(C(C)(C)C)c(O)c(C(C)(C)C)c1)CS2	–	–	–	–	58	–
